{"source": "PubChem BioAssay (EPA / NIEHS)", "note": "Results filed as inconclusive are left out. Active and inactive are the calls of the source. Rule for the calls: active = hit-call score of the fitted dose curve at least 0.9, where 1 is the maximum; inconclusive = response in the unintended direction; inactive = score below 0.9.", "data": [{"target": "Glucocorticoid receptor (Homo sapiens) (UniProt P04150)", "sequence (P04150 whole entry, looked up)": "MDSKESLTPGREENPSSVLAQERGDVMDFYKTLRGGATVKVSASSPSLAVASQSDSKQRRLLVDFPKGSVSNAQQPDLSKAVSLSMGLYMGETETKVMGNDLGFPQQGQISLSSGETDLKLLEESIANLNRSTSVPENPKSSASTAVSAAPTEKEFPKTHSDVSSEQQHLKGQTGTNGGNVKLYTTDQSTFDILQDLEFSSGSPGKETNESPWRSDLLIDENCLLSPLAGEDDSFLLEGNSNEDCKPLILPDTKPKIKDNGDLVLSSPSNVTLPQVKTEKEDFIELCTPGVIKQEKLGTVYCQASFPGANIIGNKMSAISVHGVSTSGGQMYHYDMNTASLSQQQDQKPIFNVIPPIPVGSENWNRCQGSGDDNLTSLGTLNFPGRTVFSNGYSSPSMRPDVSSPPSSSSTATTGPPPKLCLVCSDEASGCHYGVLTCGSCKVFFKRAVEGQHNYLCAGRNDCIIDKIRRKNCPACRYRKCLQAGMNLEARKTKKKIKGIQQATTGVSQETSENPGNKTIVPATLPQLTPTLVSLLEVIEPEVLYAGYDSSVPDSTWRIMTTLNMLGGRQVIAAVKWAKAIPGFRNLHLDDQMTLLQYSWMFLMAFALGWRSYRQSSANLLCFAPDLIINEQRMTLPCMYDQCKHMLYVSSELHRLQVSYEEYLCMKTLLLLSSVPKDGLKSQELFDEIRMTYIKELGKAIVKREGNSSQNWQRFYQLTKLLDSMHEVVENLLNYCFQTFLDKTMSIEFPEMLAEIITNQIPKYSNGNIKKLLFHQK", "test": "ATG_GR_TRANS: Attagene TRANS-FACTORIAL HepG2 Assay for human Glucocorticoid Receptor (GR) (AID 2282978);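 note: activators score as hits since higher reporter transcript over DMSO is fitted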", "conditions": "HepG2 Attagene TRANS GR reporter, mRNA transcription", "experimental": "ATG_TRANS is a cell-based, multiplexed-readout assay that uses HepG2, a human liver cell line, with measurements taken at 24 hours after chemical dosing in a 24-well plate.ATG_GR_TRANS is one of 30 assay component(s) measured or calculated from the ATG_TRANS assay. It is designed to make measurements of mRNA induction, a form of inducible reporter, as detected with fluorescence intensity signals by Reverse transcription polymerase chain reaction (RT-PCR) and Capillary electrophoresis technology.Data from the assay component ATG_GR_TRANS was analyzed into 1 assay endpoint. This assay endpoint, ATG_GR_TRANS, was analyzed in the positive analysis fitting direction relative to DMSO as the negative control and baseline of activity. Using a type of inducible reporter, measures of mRNA for gain-of-signal activity can be used to understand the reporter gene at the transcription factor-level as they relate to the gene NR3C1. Furthermore, this assay endpoint can be referred to as a primary readout, because this assay has produced multiple assay endpoints where this one serves a reporter gene function. To generalize the intended target to other relatable targets, this assay endpoint is annotated to the nuclear receptor intended target family, where the subfamily is steroidal.\nHuman liver HepG2 cells are transiently transfected with multiple reporter transcription units (MRTUs) in 6-well plates using FuGene 6 reagent (Roche; 3 ml FuGene/1 mg DNA). The MRTU constructs are regulated by a cis-regulating element (promoter). […] A major difference between the CIS and TRANS system is that in CIS activities of endogenous TFs are measured, whereas the TRANS assay evaluates changes in activities of exogenous, chimeric NR-Gal4 proteins. […] At the end of 24 hour incubation, total RNA was isolated using TriZol reagent (Invitrogen). The isolated RNA is then reverse-transcribed using oligo(dT) primer and Mo-MLV reverse transcriptase (Invitrogen) with DNAse I (Ambion) treatment for 30 min. The one-tenth of the produced cDNA was amplified by PCR using Taq DNA polymerase (Invitrogen) and two reporter sequence-specific primers. The PCR products were fluorescently labeled by primer extension with 6-arboxyfluorescein (6-FAM) 5'-labeled reporter sequence-specific primer (2 min at 95 C, 20 s at 68 C and 10 min at 72 C) and these products were digested with 5U of HpaI (New England Biolabs) for 2h at 37 C. The fragments were purified using Qiaquick PCR columns (Qiagen), analyzed on an ABI 3130xL genetic analyzer (Applied Biosystems) with peak positions identified by using a set of X-rhodamine (ROX)-labeled MapMarker1000 molecular weight standards (BioVentures). The raw capillary electrophoresis data was processed using Attagraph software (Attagene).", "values": [{"compound": "CC(C)CCCCCCCOC(=O)c1ccc(C(=O)OCCCCCCCC(C)C)c(C(=O)OCCCCCCCC(C)C)c1", "outcome": "inactive"}, {"compound": "CC1CCC(C(C)CS)CC1S", "note": "(stereo not given)", "outcome": "inactive"}, {"compound": "NC(=O)Nc1ccc(Cl)cc1", "outcome": "inactive"}, {"compound": "CCCCC(CC)COCCC#N", "note": "(stereo not given)", "outcome": "inactive"}, {"compound": "CC(C=O)Cc1ccc(C(C)C)cc1", "note": "(stereo not given)", "outcome": "inactive"}, {"compound": "COC(=O)OC", "outcome": "inactive"}, {"compound": "[Ca+2]", "outcome": "inactive"}, {"compound": "O=[N+]([O-])c1ccc(Nc2ccc(Nc3ccccc3)c(S(=O)(=O)O)c2)c([N+](=O)[O-])c1", "outcome": "inactive"}, {"compound": "CCc1c(C)cc(N)c(CC)c1N", "outcome": "inactive"}, {"compound": "C#C[C@]1(O)CC[C@H]2[C@@H]3CCC4=Cc5oncc5C[C@]4(C)[C@H]3CC[C@@]21C", "outcome": "inactive"}, {"compound": "C/C=C(\\C)C(=O)OCc1ccccc1", "outcome": "inactive"}, {"compound": "Cc1ccc(C(=O)c2cc(O)c(O)c([N+](=O)[O-])c2)cc1", "AC50": "144 µM (active)"}, {"compound": "Nc1cc([N+](=O)[O-])ccc1O", "outcome": "inactive"}, {"compound": "CCCCCCOC(=O)CCCCC", "outcome": "inactive"}, {"compound": "CCCCCCCCCCN", "outcome": "inactive"}, {"compound": "COc1cc(C(C)(C)C)c(O)c(C(C)(C)C)c1", "outcome": "inactive"}, {"compound": "CC(C)(CO)[N+](=O)[O-]", "outcome": "inactive"}, {"compound": "Cc1cccc(C)c1C", "outcome": "inactive"}, {"compound": "O=C(O)c1ccc([N+](=O)[O-])cc1", "outcome": "inactive"}, {"compound": "CCCC(C)C=O", "note": "(stereo not given)", "outcome": "inactive"}, {"compound": "C=C(C)C(=O)O", "outcome": "inactive"}, {"compound": "CCCCC/C=C/C=C/C=O", "outcome": "inactive"}, {"compound": "Cc1ccccc1C=O", "outcome": "inactive"}, {"compound": "COc1cc(C=O)ccc1OC(=O)C(C)C", "outcome": "inactive"}, {"compound": "CCCCCC=CCC(=O)OC", "outcome": "inactive"}, {"compound": "N#Cc1ccccc1", "outcome": "inactive"}, {"compound": "Nc1cc(N)cc(C(=O)O)c1", "outcome": "inactive"}, {"compound": "C[Si](O[Si](C)(C)C)O[Si](C)(C)C", "outcome": "inactive"}, {"compound": "COC(=O)Cc1cccc2ccccc12", "outcome": "inactive"}, {"compound": "CC1(C)[C@@H]2CC[C@@]1(C)[C@H](O)C2", "outcome": "inactive"}, {"compound": "C=C[Si](OCC)(OCC)OCC", "outcome": "inactive"}, {"compound": "Cc1ccc2n[nH]nc2c1", "outcome": "inactive"}, {"compound": "COc1cc(C)cc(O)c1", "outcome": "inactive"}, {"compound": "CC(C)(C)NC(N)=O", "outcome": "inactive"}, {"compound": "FC1(F)C(F)(F)C(F)(F)C2(F)C(F)(C1(F)F)C(F)(F)C(F)(F)C1(F)C(F)(F)C(F)(F)C(F)(F)C(F)(F)C12F", "note": "(stereo not given)", "outcome": "inactive"}, {"compound": "CCCCCCC#CC(=O)OC", "outcome": "inactive"}, {"compound": "CCCCC(CC)COC(=O)/C=C\\C(=O)OCC(CC)CCCC", "note": "(stereo not given)", "outcome": "inactive"}, {"compound": "Cc1cccc(C)c1[N+](=O)[O-]", "outcome": "inactive"}, {"compound": "CCc1ccc(C=O)cc1", "outcome": "inactive"}, {"compound": "CCCCN", "outcome": "inactive"}]}]}
